Measured values taken from the OligoGym collection.

biological target: CCDC56; assay: pooled miR-30 sensor sort-seq; sequence = guide strand; settings: shRNA
Note: reference of the scale not given here.

Sequence	sensor-assay potency score (higher = more potent)
ACCATAAATAGCCAACACCAGG	-2.43
TCGAGTAGAAGGTGTAACCATA	-1.07
TTGCCAGAGCTCGGGCTCGGGC	-1.79
TAGCTCATCTAGGAAACGCTCC	-0.33
TAAATAGCCAACACCAGGGCCC	0.333
TTGCTCGGGTGTCAGCTTCTCC	-1.07
TAGAATCCAGAGGGTCACCAGC	-1.25
ATCTAGGAAACGCTCCTGGGAA	-1.12
TCGTCTTCTAGCTCATCTAGGA	-0.614
TCATCTAGGAAACGCTCCTGGG	-1.24

biological target: CCDC72; assay: as above; settings: shRNA

Sequence	sensor-assay potency score (higher = more potent)
TTAAATGTACAACAGCTCCAAG	-1.04
TTCCTCGTCCATCTCCTTGGCC	-0.547
TTATCTTCCTCGTCCATCTCCT	0.315
ATCTTCCTCGTCCATCTCCTTG	-1.81
TTGTTTCTGCTTGAAAGCCTTA	-0.0976
TTTGTTTCTGCTTGAAAGCCTT	-0.585
TTATTCTTAAATGTACAACAGC	-0.855
TCTTCCTCGTCCATCTCCTTGG	-0.456
TTCAGTGGCTTCTTCTTGCCAC	0.0626
TCTGCTTGAAAGCCTTATCTTC	-0.819

biological target: CCDC77; assay: as above; settings: shRNA

Sequence	sensor-assay potency score (higher = more potent)
TAATATATTCACTTTGAGCATG	-0.91
TTTGGTGCTCTCATAGAGCAGT	-0.0472
TTTTTCTCTTGTACTAACTTAT	-0.944
TATGCTGTCCTTCACAAGCTTC	-1.33
TTATCTTTTTCAAGCATCCATG	-1.19
TTGCAAAATACCTTCTTCCTAA	-0.254
TAGCTCTTTGATTTTGTTCTGA	0.252
TTCTTGTCTTCTAGCTCCCTGA	-1.06
TTTCTTCTTACACTGCACCCTA	-0.0389
TTAATATCTGTCTTAAAGCCTT	-0.792
TTTCGTTTGAGTCTCTAGCGCC	-0.231
TTTCTTGTCTTCTAGCTCCCTG	-0.0804

biological target: CCL13; assay: as above; settings: shRNA

Sequence	sensor-assay potency score (higher = more potent)
TTTCATATAATTCTGGACCCAC	0.0997
TTACTTAACACATAGTACATTT	-1.04
TAAATGTGAAGCAGCAAGTAGA	-1.06
ATCTTCTTACTGCTAAATGTGA	-1.06
ATTCTGGACCCACTTCTCCTTT	-1.22
TAACACATAGTACATTTTGAAT	-1.62
TGCAAGGAGATCTTCTTACTGC	-0.0125
TGAAGCAGCAAGTAGATGGGAC	-0.203
